Source: publication PMC7862700, “An all-to-all approach to the identification of sequence-specific readers for epigenetic DNA modifications on cytosine”

Columns and labels:
Assay in all cases: DAPPL (digital affinity profiling via proximity ligation, sequencing); 10 mM Tris-HCl pH 7.5, 50 mM NaCl, 1 mM DTT, 4% glycerol, room temperature, 30 min; GST-TFs on glutathione beads, 16-mer random dsDNA library, 0.1% formaldehyde crosslink after washing; high values mean tight binding
Conditions in all cases: protein: recombinant; tags: N-terminal GST; dsDNA, one strand shown
ELK1 = molecular target: T1, ELK1 (Homo sapiens, UniProt P19419 1-428)
T1 sequence: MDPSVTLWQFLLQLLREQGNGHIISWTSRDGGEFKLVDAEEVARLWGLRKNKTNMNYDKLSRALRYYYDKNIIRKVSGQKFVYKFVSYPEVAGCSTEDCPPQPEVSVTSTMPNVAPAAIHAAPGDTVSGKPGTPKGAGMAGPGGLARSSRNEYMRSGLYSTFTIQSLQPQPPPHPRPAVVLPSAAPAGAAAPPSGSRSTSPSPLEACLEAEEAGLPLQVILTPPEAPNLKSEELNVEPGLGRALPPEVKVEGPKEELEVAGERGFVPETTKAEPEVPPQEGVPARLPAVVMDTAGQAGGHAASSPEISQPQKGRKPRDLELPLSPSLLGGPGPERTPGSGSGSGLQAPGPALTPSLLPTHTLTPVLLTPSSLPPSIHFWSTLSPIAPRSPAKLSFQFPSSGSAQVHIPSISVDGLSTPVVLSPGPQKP
Procedure, shortened: (§1)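 GST fusions of human transcription factors were expressed in yeast and captured with glutathione beads. Once given DNA barcodes and pooled alongside a tag-only sample, they were incubated for 30 min at room temperature with 200 nmole of a random double-stranded 16-mer DNA library in Tris/NaCl/DTT/glycerol buffer, then washed, crosslinked (0.1% formaldehyde), proximity-ligated, PCR-amplified and sequenced on an Illumina NextSeq500. The binding signal of each hexamer is its read frequency for a factor divided by its frequency for the tag-only sample.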

ERG = molecular target: T2, ERG (Homo sapiens, UniProt P11308 1-479)
T2 sequence: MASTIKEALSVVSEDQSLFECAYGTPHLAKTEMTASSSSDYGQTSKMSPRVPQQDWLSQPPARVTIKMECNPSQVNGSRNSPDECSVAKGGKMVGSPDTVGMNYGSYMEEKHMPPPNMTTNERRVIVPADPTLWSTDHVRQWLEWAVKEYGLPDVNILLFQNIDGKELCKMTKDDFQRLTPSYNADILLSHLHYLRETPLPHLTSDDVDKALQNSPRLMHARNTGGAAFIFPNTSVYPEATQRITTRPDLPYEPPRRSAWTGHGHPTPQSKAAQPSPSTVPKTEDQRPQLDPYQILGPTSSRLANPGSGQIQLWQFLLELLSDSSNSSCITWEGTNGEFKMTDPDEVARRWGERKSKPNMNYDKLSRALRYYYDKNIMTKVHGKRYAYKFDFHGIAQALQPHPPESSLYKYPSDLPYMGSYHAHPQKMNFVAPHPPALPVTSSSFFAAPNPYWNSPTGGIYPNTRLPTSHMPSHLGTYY
Procedure, shortened: as §1

ELF1 = ELF1 (Homo sapiens, UniProt P32519 1-619)
Procedure, shortened: as §1

EHF = molecular target: T3, EHF (Homo sapiens, UniProt Q9NZC4 1-300)
T3 sequence: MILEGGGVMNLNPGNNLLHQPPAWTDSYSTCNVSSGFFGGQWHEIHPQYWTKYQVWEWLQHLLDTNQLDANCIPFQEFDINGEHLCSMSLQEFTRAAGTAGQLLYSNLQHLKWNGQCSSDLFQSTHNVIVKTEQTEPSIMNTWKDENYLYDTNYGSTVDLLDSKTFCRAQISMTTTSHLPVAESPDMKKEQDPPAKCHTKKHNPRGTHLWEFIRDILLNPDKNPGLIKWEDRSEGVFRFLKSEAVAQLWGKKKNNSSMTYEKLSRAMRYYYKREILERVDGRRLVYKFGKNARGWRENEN
Procedure, shortened: as §1

SPIB = SPIB (Homo sapiens, UniProt Q01892 1-262)
Procedure, shortened: as §1

FEV = molecular target: T4, FEV (Homo sapiens, UniProt Q99581 1-238)
T4 sequence: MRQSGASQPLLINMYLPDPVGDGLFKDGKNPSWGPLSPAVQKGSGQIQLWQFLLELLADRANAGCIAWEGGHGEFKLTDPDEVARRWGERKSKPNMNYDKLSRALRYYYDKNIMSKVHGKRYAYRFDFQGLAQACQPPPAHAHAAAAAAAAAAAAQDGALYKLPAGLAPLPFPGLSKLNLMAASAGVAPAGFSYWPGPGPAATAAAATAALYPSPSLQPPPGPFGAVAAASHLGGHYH
Procedure, shortened: as §1

ETV5 = ETV5 (Homo sapiens, UniProt P41161 1-510)
Procedure, shortened: as §1

ELF4 = ELF4 (Homo sapiens, UniProt Q99607 1-663)
Procedure, shortened: as §1

ELK4 = molecular target: T5, ELK4 (Homo sapiens, UniProt P28324-2 1-405)
T5 sequence: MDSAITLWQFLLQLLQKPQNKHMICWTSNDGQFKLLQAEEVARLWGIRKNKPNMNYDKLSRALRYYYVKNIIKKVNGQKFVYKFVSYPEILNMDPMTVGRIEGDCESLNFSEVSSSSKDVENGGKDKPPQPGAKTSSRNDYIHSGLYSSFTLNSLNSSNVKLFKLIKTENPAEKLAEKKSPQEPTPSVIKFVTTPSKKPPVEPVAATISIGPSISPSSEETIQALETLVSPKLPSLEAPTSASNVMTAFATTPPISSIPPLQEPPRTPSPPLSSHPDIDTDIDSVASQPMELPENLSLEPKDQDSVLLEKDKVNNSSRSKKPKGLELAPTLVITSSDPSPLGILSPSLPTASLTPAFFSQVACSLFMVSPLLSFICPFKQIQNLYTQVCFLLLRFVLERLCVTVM
Procedure, shortened: as §1

ETV1 = ETV1 (Homo sapiens, UniProt P50549 1-477)
Procedure, shortened: as §1

ERF = molecular target: T6, ERF (Homo sapiens, UniProt P50548 1-548)
T6 sequence: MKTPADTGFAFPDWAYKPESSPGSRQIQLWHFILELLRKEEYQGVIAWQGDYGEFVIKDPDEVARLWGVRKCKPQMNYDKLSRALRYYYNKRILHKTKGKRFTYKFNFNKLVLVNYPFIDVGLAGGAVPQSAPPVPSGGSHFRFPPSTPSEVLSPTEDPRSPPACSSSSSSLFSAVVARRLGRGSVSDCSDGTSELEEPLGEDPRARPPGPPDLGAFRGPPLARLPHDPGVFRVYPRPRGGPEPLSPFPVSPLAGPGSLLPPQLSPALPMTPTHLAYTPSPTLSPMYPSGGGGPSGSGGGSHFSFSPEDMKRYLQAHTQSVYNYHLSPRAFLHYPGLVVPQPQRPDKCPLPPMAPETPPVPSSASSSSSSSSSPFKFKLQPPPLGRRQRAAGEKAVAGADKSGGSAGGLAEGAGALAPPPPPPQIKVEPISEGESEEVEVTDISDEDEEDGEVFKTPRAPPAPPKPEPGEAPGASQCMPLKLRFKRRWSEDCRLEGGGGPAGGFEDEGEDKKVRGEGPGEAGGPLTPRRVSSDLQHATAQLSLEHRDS
Procedure, shortened: as §1

ETV3L = molecular target: T7, ETV3L (Homo sapiens, UniProt Q6ZN32 1-361)
T7 sequence: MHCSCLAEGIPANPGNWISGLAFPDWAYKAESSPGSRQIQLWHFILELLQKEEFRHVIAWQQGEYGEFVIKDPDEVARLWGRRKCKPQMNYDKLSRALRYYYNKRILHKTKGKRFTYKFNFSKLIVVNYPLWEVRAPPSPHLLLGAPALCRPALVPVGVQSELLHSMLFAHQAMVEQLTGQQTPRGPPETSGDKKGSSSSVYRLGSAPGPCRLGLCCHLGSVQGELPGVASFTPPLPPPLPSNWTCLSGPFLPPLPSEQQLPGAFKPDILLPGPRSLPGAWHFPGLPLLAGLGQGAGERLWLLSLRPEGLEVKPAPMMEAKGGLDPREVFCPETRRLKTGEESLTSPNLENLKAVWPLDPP
Procedure, shortened: as §1

ETS2 = molecular target: T8, ETS2 (Homo sapiens, UniProt P15036 1-469)
T8 sequence: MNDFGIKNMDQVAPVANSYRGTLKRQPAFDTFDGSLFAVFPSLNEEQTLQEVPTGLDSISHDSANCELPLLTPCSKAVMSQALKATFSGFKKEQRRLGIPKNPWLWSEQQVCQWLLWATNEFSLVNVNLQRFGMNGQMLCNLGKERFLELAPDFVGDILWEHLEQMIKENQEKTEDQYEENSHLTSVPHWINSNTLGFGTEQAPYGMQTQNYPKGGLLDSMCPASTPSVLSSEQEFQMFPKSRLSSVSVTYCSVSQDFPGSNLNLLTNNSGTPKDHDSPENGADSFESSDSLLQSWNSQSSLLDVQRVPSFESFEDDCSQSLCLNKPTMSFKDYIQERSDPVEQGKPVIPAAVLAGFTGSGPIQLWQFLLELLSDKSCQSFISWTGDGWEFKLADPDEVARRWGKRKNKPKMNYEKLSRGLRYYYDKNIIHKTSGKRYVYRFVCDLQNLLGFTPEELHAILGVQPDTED
Procedure, shortened: as §1

SPDEF = molecular target: T9, SPDEF (Homo sapiens, UniProt O95238 1-335)
T9 sequence: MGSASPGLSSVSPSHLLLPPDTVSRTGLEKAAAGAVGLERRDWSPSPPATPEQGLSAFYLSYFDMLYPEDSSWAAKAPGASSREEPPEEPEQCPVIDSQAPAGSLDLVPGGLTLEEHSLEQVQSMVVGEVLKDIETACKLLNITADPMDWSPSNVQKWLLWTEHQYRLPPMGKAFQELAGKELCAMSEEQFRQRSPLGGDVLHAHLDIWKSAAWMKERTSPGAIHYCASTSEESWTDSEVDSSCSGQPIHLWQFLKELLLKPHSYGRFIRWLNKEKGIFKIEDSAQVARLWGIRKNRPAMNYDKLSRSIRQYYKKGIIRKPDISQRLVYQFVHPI
Procedure, shortened: as §1

ETV7 = molecular target: T10, ETV7 (Homo sapiens, UniProt Q9Y603 1-341)
T10 sequence: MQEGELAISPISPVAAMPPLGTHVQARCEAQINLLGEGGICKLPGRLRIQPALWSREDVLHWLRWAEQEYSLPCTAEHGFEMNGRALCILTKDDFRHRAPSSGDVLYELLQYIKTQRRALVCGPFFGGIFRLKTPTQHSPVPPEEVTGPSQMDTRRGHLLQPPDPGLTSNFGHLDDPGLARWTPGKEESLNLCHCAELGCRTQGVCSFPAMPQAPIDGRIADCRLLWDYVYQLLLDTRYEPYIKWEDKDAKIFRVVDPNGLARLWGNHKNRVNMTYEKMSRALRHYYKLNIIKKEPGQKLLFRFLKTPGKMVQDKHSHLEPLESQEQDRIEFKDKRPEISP
Procedure, shortened: as §1

ETV3 = molecular target: T11, ETV3 (Homo sapiens, UniProt P41162-2 1-143)
T11 sequence: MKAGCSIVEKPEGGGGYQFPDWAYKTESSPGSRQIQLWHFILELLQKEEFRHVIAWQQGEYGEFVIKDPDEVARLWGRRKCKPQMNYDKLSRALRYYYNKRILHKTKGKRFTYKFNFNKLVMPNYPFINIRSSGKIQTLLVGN
Procedure, shortened: as §1

ETV6 = ETV6 (Homo sapiens, UniProt P41212 1-452)
Procedure, shortened: as §1

Sequence of ETV5 (P41161 whole entry): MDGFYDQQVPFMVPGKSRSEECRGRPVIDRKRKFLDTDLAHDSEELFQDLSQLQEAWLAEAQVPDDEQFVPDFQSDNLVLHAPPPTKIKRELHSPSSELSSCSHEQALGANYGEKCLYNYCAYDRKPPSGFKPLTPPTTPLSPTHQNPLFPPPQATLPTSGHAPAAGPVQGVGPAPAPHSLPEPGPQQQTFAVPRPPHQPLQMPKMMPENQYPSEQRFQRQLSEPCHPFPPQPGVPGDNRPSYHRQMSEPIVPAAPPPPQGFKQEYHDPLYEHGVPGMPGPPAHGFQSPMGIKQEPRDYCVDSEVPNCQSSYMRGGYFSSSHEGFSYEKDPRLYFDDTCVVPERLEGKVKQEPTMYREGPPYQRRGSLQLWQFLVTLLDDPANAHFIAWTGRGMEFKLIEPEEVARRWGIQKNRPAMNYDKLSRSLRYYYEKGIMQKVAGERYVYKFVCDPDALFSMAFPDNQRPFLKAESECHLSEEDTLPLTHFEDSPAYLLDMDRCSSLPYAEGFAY
Sequence of SPIB (Q01892 whole entry): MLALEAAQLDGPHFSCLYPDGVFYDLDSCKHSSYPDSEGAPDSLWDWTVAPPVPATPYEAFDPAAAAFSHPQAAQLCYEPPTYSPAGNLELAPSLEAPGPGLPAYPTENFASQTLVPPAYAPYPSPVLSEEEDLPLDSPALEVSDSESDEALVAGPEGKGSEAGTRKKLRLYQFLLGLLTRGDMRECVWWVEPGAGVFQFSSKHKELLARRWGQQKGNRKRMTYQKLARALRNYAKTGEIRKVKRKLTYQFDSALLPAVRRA
Sequence of ELF4 (Q99607 whole entry): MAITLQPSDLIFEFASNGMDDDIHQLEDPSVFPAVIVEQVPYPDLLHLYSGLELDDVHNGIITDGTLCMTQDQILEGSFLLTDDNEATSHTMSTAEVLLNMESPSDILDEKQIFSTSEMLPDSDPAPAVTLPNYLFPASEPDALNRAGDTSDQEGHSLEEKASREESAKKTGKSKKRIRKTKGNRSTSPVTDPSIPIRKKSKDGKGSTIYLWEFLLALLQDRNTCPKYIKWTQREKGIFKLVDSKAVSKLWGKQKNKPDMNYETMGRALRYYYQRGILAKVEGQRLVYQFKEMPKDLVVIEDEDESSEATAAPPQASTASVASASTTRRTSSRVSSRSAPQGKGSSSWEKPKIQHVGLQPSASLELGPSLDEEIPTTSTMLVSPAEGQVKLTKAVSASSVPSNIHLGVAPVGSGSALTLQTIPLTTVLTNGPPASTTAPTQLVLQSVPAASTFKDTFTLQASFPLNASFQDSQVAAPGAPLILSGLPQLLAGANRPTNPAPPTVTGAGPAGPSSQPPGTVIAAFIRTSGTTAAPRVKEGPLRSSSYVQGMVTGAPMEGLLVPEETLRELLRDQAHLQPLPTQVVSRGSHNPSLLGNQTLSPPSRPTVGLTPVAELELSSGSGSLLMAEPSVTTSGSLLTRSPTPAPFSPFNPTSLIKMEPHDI
Sequence of ETV6 (P41212 whole entry): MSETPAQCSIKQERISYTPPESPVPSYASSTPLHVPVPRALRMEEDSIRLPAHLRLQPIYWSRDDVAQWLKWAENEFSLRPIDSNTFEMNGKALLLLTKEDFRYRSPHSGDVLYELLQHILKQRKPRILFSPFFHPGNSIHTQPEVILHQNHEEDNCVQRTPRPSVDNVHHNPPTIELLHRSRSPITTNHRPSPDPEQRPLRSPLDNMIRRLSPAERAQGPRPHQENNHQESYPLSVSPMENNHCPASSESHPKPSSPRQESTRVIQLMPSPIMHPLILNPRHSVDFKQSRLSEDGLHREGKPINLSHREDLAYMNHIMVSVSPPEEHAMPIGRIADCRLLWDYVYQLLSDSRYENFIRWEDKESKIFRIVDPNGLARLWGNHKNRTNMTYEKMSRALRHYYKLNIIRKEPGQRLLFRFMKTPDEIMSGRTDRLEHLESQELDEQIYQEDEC
Sequence of ETV1 (P50549 whole entry): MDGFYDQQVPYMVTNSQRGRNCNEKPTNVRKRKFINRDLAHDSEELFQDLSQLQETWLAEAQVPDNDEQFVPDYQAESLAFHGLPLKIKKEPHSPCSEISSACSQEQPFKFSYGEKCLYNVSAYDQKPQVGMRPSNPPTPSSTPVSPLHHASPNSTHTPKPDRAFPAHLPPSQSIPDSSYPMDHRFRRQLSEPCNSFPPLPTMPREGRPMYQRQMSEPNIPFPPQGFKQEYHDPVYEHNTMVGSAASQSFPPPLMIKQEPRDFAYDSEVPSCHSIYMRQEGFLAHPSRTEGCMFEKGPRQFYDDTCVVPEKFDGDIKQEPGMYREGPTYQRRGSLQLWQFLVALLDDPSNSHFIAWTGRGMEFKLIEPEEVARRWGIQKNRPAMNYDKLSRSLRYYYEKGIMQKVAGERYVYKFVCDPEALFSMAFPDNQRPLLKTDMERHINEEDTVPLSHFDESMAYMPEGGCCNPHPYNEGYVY
Sequence of ELF1 (P32519 whole entry): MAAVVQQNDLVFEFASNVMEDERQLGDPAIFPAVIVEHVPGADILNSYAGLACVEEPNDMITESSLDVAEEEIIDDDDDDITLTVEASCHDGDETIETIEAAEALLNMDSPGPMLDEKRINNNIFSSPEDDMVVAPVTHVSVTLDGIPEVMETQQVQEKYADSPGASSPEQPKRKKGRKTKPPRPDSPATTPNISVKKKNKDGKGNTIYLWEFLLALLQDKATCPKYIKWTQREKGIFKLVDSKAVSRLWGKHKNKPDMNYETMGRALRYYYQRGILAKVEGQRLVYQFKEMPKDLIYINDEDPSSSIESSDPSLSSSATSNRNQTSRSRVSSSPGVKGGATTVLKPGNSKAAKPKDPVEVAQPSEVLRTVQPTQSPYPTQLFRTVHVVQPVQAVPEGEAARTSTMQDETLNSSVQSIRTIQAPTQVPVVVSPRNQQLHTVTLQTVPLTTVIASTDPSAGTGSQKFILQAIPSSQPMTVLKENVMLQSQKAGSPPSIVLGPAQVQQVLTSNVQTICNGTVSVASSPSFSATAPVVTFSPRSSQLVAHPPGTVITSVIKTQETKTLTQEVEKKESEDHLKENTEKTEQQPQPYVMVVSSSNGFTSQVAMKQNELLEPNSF

Sequence: GGTACA
- binding signal (ELK1): 1.08 fold enrichment (6-mer frequency, TF over GST control)
- binding signal (ERG): 1.09 fold enrichment (6-mer frequency, TF over GST control)
- binding signal (ELF1): 1.03 fold enrichment (6-mer frequency, TF over GST control)
- binding signal (EHF): 1.05 fold enrichment (6-mer frequency, TF over GST control)
- binding signal (SPIB): 1.11 fold enrichment (6-mer frequency, TF over GST control)
- binding signal (FEV): 1.03 fold enrichment (6-mer frequency, TF over GST control)
- binding signal (ETV5): 1.05 fold enrichment (6-mer frequency, TF over GST control)
- binding signal (ELF4): 1 fold enrichment (6-mer frequency, TF over GST control)
- binding signal (ELK4): 1.11 fold enrichment (6-mer frequency, TF over GST control)
- binding signal (ETV1): 1.07 fold enrichment (6-mer frequency, TF over GST control)
- binding signal (ERF): 1.09 fold enrichment (6-mer frequency, TF over GST control)
- binding signal (ETV3L): 1.04 fold enrichment (6-mer frequency, TF over GST control)
- binding signal (ETS2): 1.03 fold enrichment (6-mer frequency, TF over GST control)
- binding signal (SPDEF): 1.11 fold enrichment (6-mer frequency, TF over GST control)
- binding signal (ETV7): 1.11 fold enrichment (6-mer frequency, TF over GST control)
- binding signal (ETV3): 1.09 fold enrichment (6-mer frequency, TF over GST control)
- binding signal (ETV6): 1.11 fold enrichment (6-mer frequency, TF over GST control)
